Assay outcomes from PubChem BioAssay.
HIF-2a block – blocks HIF-2a reporter activity. 786-0 RCC cells HIF-2a reporter, luciferase luminescence, overnight. inhibition, % at 18.8 µM. actives 0.72% (n = 360,000);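 active means inhibition of the luminescence signal of 40% or more relative to plate controls, in a single-dose primary screen at 18.75 µM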
Shn3 inh set2 – inhibitors of Schnurri-3 3'UTR reporter in osteoblasts | Clone20 osteoblast Shn3 3'UTR firefly luciferase, 24 h | inhibition, % at 12.5 µM | actives 0.52% (n = 360,000);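 active means mean inhibition of at least 75% with every replicate also reaching 75%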;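 further: 0% = median of neutral control wells and 100% = pilot-screen positive control compound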
Peg3 prom inh-1 – Peg3 promoter activity inhibition. inhibition, % at 20 µM. HeLa PEG-Prom luciferase reporter, luminescence, overnight. actives 1.7% (n = 360,000);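 active means inhibition of at least 50% at 20 µM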
LMP1 NFkB inh – Epstein-Barr LMP1 NF-kappaB reporter inhibition. AID 504558. actives 0.69% (n = 350,000). inhibition, % at 12.5 µM. LMP1-induced NF-kappaB luciferase reporter cells, luminescence; in the data active means inhibition above about 41%;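 further: 0% = neutral control wells and 100% = reference inhibitor control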
MITF TRPM1 inh – reduces MITF-dependent TRPM1 promoter luciferase signal; inhibition, % at 12.5 µM; actives 0.83% (n = 330,000); AID 488899; SK-MEL-5 TRPM1 promoter luciferase, 24 h;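 active means mean inhibition across replicates of 60% or more, whatever share of single replicates reaches that level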
PAX8 inh HTS – lowers PAX8-driven luciferase in RMG-I cells | RMG-I TPO-luciferase reporter, SteadyGlo, 24 h | inhibition, % at 12.6 µM | actives 1.2% (n = 360,000);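 active means mean replicate inhibition at least 60% with every replicate also reaching 60%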;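 further: luciferase light reporting Pax8 driven TPO promoter activity; plate controls were median of neutral control wells for no effect and mitoxantrone controls for full effect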
Peg3 prom inh-2 – confirmation of Peg3 promoter inhibitors. shares compounds with Peg3 prom inh-1. HeLa PEG-Prom luciferase reporter, luminescence, overnight. inhibition, % at 20 µM. actives 84% (n = 1,300). AID 602417;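 active means at 20 µM dose, 40% or more inhibition averaged across four replicates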
Active calls of the source: *; ? = inconclusive; . = not tested or not shown. This is a sample that favours compounds with a hit; in the whole collection about 2.8% have one here.

SMILES	HIF-2a block	Shn3 inh set2	Peg3 prom inh-1	LMP1 NFkB inh	MITF TRPM1 inh	PAX8 inh HTS	Peg3 prom inh-2
CCOC(=O)N1CCN(CC(O)COc2ccccc2C(C)C)CC1 (stereo not given)	13	7	11	8	-7	.	.
CN(C)C(=O)[C@H]1[C@H](CO)[C@H]2Cn3c(ccc(C4=CCCCC4)c3=O)[C@@H]1N2CC1CC1	.	.	.	.	.	-5	.
O=C(CSc1cccc[n+]1[O-])Nc1cc(S(=O)(=O)N2CCOCC2)ccc1Cl	5	-7	-7	-9	3	.	.
COc1ccc(NC(=O)Nc2ccc3c(c2)[C@@H]2C[C@@H](CC(=O)NC4CCCC4)O[C@H](CO)[C@@H]2O3)cc1	.	.	.	.	.	0	.
O=C(/C=C/Nc1ccccc1Br)c1ccccn1	85*	90*	90*	74*	76*	.	87*
CO[C@@H]1CN(C)C(=O)c2cc(NC(C)=O)ccc2OC[C@@H](C)N(CC2CC2)C[C@@H]1C	.	.	.	.	.	8	.
COc1ccc(-c2c(-c3cc(OC)cc(OC)c3)n(C)c3ccc(-c4ccc(S(N)(=O)=O)cc4)cc23)cc1	20	24	53*	11	6	25	30
CN(C)c1ccc(NC(=S)c2ccccn2)cc1	54*	62	90*	73*	79*	?	66*
COCC#Cc1ccc([C@H]2[C@@H](CO)N3C(=O)CN(C(=O)C4CC4)C[C@H]23)cc1	.	.	.	.	.	-9	.
O=C(c1ccccc1)N1CCSC1=S	1	-1	-4	27	-2	13	.
COc1cccc(C(=O)Nc2ccc3c(c2)C(=O)N(C)[C@@H]2CC[C@H](CC(=O)NCCCN4CCOCC4)O[C@@H]2CO3)c1	.	.	.	.	.	-8	.
C[C@@H]1CCCCO[C@@H](CN(C)Cc2ccc3c(c2)OCO3)[C@@H](C)CN([C@H](C)CO)C(=O)c2cc(NC(=O)Nc3ccc(C(F)(F)F)cc3)ccc2O1	.	.	.	.	.	35	.
COc1ccccc1C(=O)Nc1ccc2c(c1)C(=O)N(C)[C@H]1CC[C@H](CC(=O)Nc3cccc(C(C)C)c3)O[C@@H]1CO2	.	.	.	.	.	48	.
Cc1ccc2[nH]c3c(c2c1)CCCC3NC(=O)CCl (stereo not given)	12	24	82*	87*	55	.	89*
c1ccc(-c2cc(-c3nc4ccccc4[nH]3)c3ccccc3n2)cc1	-59	36	81*	-15	4	3	89*
COC(=O)c1ccc(CNC(=O)Cn2cnc3c(NCc4ccccc4)ncnc32)cc1	-4	10	63*	0	2	3	47*
CN1CCC(N(C)C(=O)/C=C/c2cn(-c3ccccc3)nc2-c2cccs2)CC1	4	-15	77*	-43	?	22	93*
CC(C)(C)c1ccc(OCCCNCc2ccccc2)cc1	13	-9	112*	8	43	6	61*
CC(C)CN(C(=O)COC(=O)/C=C/c1ccc(Cl)c(Cl)c1)c1c(N)n(Cc2ccccc2)c(=O)[nH]c1=O	17	-11	89*	10	100*	-20	44*
Cc1noc(C)c1NC(=O)N(C)C[C@H]1Oc2ccc(NS(=O)(=O)c3ccccc3)cc2CC(=O)N([C@@H](C)CO)C[C@H]1C	.	.	.	.	.	-12	.
Cc1ccc(CC2(OCCN(C)C)CCC(C(C)(C)C)CC2)cc1 (stereo not given)	-4	1	95*	2	57	.	101*
C[C@H](CO)N1C[C@H](C)[C@@H](CN(C)Cc2ccncc2)OCCCC[C@H](C)Oc2ccc(NC(=O)NC3CCCCC3)cc2C1=O	.	.	.	.	.	6	.
COc1ccc(NC(=O)Nc2ccc3c(c2)C(=O)N([C@H](C)CO)C[C@@H](C)[C@@H](CN(C)Cc2ccc(C(F)(F)F)cc2)OCCCC[C@@H](C)O3)cc1	.	.	.	.	.	44	.
C[C@@]12C(=O)Nc3cc(Cl)ccc3C(=O)N1[C@H]1c3cc(Cl)ccc3OC[C@@H]1[C@@H]2c1ccccc1	-6	27	56*	2	-4	44	57*
COc1ccc(C(CCN2CCCC(C)C2)c2c(OC)cc(OC)c3c(C)cc(=O)oc23)cc1 (stereo not given)	-2	-14	-24	-11	-5	3	.
COc1ccc(NC(=O)c2cc3c(Cl)nc4ccccc4c3s2)c(OC)c1	8	0	52*	5	11	15	15
